About 480 (0.16%) of roughly 300,000 compounds were called active.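 Rule for the calls: active = inhibition over 29.93%, a cutoff 3 SD above the screen mean, later confirmed by dose response; inconclusive = inhibition over 29.93% but no dose response follow-up; inactive = inhibition at most 29.93% or unconfirmed.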 The list is a sample of the results. Results with a measured potency or affinity are listed apart.
Assay: inhibitors of PhoP regulon expression, primary screen, Salmonella Typhimurium, GFP reporter (AID 1863);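 note: 0% = low Mg2+ inducing control and 100% = high Mg2+ repressing control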
Conditions: S. Typhimurium PhoP-regulated promoter GFP reporter, 4 h; at 50 µM; stronger effect = higher value

inhibition, inactive:
COc1ccc2c(CC(=O)Nc3ccc(OC)c(S(=O)(=O)N4CCOCC4)c3)coc2c1 4.59%, O=C(NCC(O)COc1ccc([N+](=O)[O-])cc1)c1ccccc1 (centres undefined) -9.65%, Clc1ccc(CNCCC2=CCCCC2)cc1 18.9%, Cc1ccc(CNCCC2=CCCCC2)cc1 -46.6%, O=C(NC1CC1)c1c[nH]c2ccc(S(=O)(=O)Nc3cccc(C(F)(F)F)c3)cc2c1=O 14.8%, CCn1cc(C(=O)NCCc2ccccc2)c(=O)c2cc(F)c(N3CCN(C)CC3)cc21 -0.827%, C=CCNC(=O)c1cn(CC)c2cc(N3CCN(C(=O)c4ccco4)CC3)c(F)cc2c1=O 5.05%, CCn1cc(C(=O)NCc2ccccc2)c(=O)c2cc(F)c(N3CCN(C(=O)c4ccco4)CC3)cc21 6.24%, CCn1cc(C(=O)O)c(=O)c2cc(F)c(N3CCN(C(=S)NC(=O)c4ccccc4Br)CC3)cc21 8.64%, CCC(CO)NC(=O)c1ccccc1C(F)(F)F (centres undefined) 2.52%, O=C(O)C1C2CCC(O2)C1C(=O)Nc1ccccc1Br (centres undefined) -9.38%, COC(=O)c1ccccc1NC(=O)C1CCN(C(=O)Cc2ccccc2)CC1 3.37%, CCOC(=O)COc1c(Br)cc(/C=C2\SC(=O)N(CC(=O)N3CCCC3)C2=O)cc1OC 5.47%, COc1ccc(N(C(=O)CNC(=O)c2cccs2)C(C(=O)NC2CCCC2)c2ccncc2)cc1 (centres undefined) -0.95%, Cc1nc2nc3c(cn2n1)C(=O)CC(C)(C)C3 -6.32%, CC(C)n1c(SCC(=O)NC2CC2)nnc1-c1ccco1 3.76%, CCOC(=O)CSc1nc2c(c(=O)n1-c1ccc(OCC)cc1)SCC2 -4.68%, COc1ccc(C(=O)c2no[n+]([O-])c2C(=O)c2ccc(OC)cc2)cc1 -73.5%, Cc1ccc(C(=O)c2no[n+]([O-])c2C(=O)c2ccc(C)cc2)cc1 -26.5%, Cc1ccc(S(=O)(=O)NN2C(=O)c3ccccc3NC2c2ccccc2O)cc1 (centres undefined) 2.27%, Cc1onc(-c2ccccc2)c1C(=O)NC(=S)NNC(=O)c1ccc(O)cc1 -7.99%, Cc1onc(-c2ccccc2)c1C(=O)NC(=S)NNC(=O)c1ccccc1O 18.4%, CC(C)[C@@H](COc1ccccc1)N1CCN(Cc2ccccc2)CCC1=O 11.4%, Cc1ccc(N(CC(=O)NC2CCCCC2)C(=O)CNC(=O)c2cccs2)cc1 5.02%, CNC[C@H](CC1CCCCC1)NC[C@H](CO)NCC1(c2ccccc2)CC1 5.82%, CNC[C@H](CC1CCCCC1)NC[C@H](CO)NCCc1cccc(C(F)(F)F)c1 13%, Cc1ccccc1NC(=O)NC1(C(=O)NCc2ccco2)CCCCC1 -5.56%, Cc1cccc(NC(=O)CSc2nnc(-c3ccncc3)n2CC2CCCO2)c1 (centres undefined) 0.37%, Clc1ccc2[nH]c3c(NCC4CCCO4)ncnc3c2c1 (centres undefined) 17.8%, Clc1ccc2[nH]c3c(NCCN4CCOCC4)ncnc3c2c1 -2.52%, COc1ccc(NC(=O)CSc2cc(C(=O)c3nccn3C)c3ccccc3n2)cc1 3.48%, CCOc1ccc(NC(=O)c2cc(Cl)nc3ccccc23)cc1 1.03%, C=CCNc1nc(Nc2ccccc2F)nc(OCC)n1 -4.99%, OCCNc1nc(NCc2ccccc2)c2ccccc2n1 3.19%, Cc1ccccc1Nc1nc(NCc2ccco2)c2ccccc2n1 25.6%, Cc1ccc(-c2nc(NCc3ccco3)c3ccccc3n2)cc1 23.9%, Oc1ccccc1Nc1nc(NCc2ccccc2)c2ccccc2n1 -0.55%, COc1ccccc1Nc1nc(NCc2ccco2)c2ccccc2n1 48%, Fc1ccccc1-c1nc(NCc2ccco2)c2ccccc2n1 -13.7%, CCc1noc(C)c1C(=O)Nc1ncc(C)s1 2.49%, CCC(Oc1ccccc1)C(=O)Nc1nc2ccccc2[nH]1 (centres undefined) -3.54%, Cc1ccc2cc(C(c3nnnn3C3CCCC3)N(Cc3ccco3)Cc3cccs3)c(=O)[nH]c2c1 (centres undefined) -2.55%, CN1CCc2c(sc3nc(NCCO)n(-c4cccc(Cl)c4)c(=O)c23)C1 -3.53%, CC(Oc1ccccc1)C(=O)N=C1SC2CS(=O)(=O)CC2N1c1ccc(F)cc1 (centres undefined) -3.91%, O=S(=O)(Nc1nc2ccccc2nc1NCC1CCCO1)c1ccc(F)cc1 (centres undefined) 6.59%, Cc1cc2ncn(/N=C/c3ccc([N+](=O)[O-])s3)c2cc1C -6.99%, Cc1cccc(C)c1NC(=O)CNCC(=O)Nc1c(C)cccc1C 0.56%, O=C(O)c1cccc(NC(=O)c2ccc3c(c2)C(=O)N(CC2CCCO2)C3=O)c1 (centres undefined) -1.15%, O=C(CSc1nc2ccccc2s1)N/N=C/c1ccccc1C(=O)O -5.31%, O=C(CSc1nc2ccccc2s1)NCc1cc([N+](=O)[O-])ccc1O -4.94%, O=[N+]([O-])c1ccc(/C=N/Nc2ccccn2)cc1 4.65%, COc1cc([N+](=O)[O-])cc(/C=N/NC(=O)CSc2ccccn2)c1O 24.8%, O=C(CSc1ccccn1)N/N=C/c1cccc([N+](=O)[O-])c1 0.8%, Cc1cc(Cl)ccc1NC(=O)CCC(=O)N/N=C/c1cc([N+](=O)[O-])ccc1O 12.1%, O=[N+]([O-])c1cccc(/C=N/Nc2ccccn2)c1 -2.55%, Cc1ccc(C)c(NC(=O)CCC(=O)N/N=C/c2cc([N+](=O)[O-])ccc2O)c1 8.86%, O=C1CCc2cc(NS(=O)(=O)c3ccccc3)cc3c2N1CCC3 3.44%, CCOC(=O)C1(Cc2ccc(Cl)cc2)CCN(C2CCC2)CC1 -6.48%, CC(C)c1nc(SCC(=O)Nc2cccc(S(N)(=O)=O)c2)n[nH]1 -17.9%
